The text below walks through data of PubChem BioAssay (NCI).

This is part of a sample that, as a whole, favours compounds with a hit. Of some 83,000 tested, about 20% had one in any assay.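 A percent growth of 40 corresponds to 60% growth inhibition; 0 means no net growth; -100 means all cells died. Active threshold: below 10.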 Values without a mark were called inactive. Activity calls are given as the source filed them.

Among the test systems are DU-145 prostate; K-562 leukemia; MALME-3M melanoma; MDA-MB-231 breast; RXF 393 renal; SF-268 CNS; SF-295 CNS; SF-539 CNS; UACC-257 melanoma; M14 melanoma; HCT-15 colon; HT29 colon; SNB-75 CNS; SNB-19 CNS; U251 CNS; PC-3 prostate; SK-MEL-5 melanoma; UACC-62 melanoma; LOX IMVI melanoma; SK-MEL-28 melanoma.
Common to all, as to experiment: NCI-60 one-dose screen, 48 h (100 = growth as untreated, 0 = no growth, -100 = all killed)
Common to all, as to conditions: 10 µM unless noted

For `O=C(Cc1ccccc1)Nc1cccc(N=Cc2ccccc2O)c1`, the growth was 93.1% in the test with DU-145 prostate; 98.7% in the test on K-562 leukemia; 106% in the test with MALME-3M melanoma; 114% with MDA-MB-231 breast; 111% in the test on RXF 393 renal; 84% in the test with SF-268 CNS. Moreover, the growth was 100% in the test on SF-295 CNS; 101% in the test with SF-539 CNS; 105% with UACC-257 melanoma; 107% in the test on M14 melanoma; 102% with HCT-15 colon; 113% in the test with HT29 colon. Besides, the growth in the test on SNB-75 CNS is 73.8%; in the test on SNB-19 CNS, 99.2%; with U251 CNS it was 94.3%; in the test with PC-3 prostate, 93.4%; in the test with SK-MEL-5 melanoma, 106%; in the test with UACC-62 melanoma, 101%. The growth with LOX IMVI melanoma is 100%; in the test with SK-MEL-28 melanoma it was 111%.

Regarding `Cc1c2cccnc2c(C)c2c1c1cc(CO)ccc1n2C`, the growth was 25.3% in the test on DU-145 prostate; 9.28% (active) with K-562 leukemia; 16.8% in the test with MALME-3M melanoma; 19.9% in the test with MDA-MB-231 breast; 30.2% in the test on RXF 393 renal; 28.8% in the test on SF-268 CNS. For the same compound, the growth was 24.7% in the test with SF-295 CNS; 23.2% with SF-539 CNS; -1.38% (active) in the test with UACC-257 melanoma; 29.8% in the test with M14 melanoma; 18.7% in the test with HCT-15 colon; 16% with HT29 colon. Moreover, the growth with SNB-75 CNS was 45.5%; in the test on SNB-19 CNS, 21.1%; in the test with U251 CNS, 14%; in the test with PC-3 prostate, 31%; with SK-MEL-5 melanoma, 30.6%; in the test on UACC-62 melanoma, -16.6% (active). For the same compound, the values for the growth with LOX IMVI melanoma and with SK-MEL-28 melanoma were 8.95% (active) and 30.6%, respectively.

In the case of `C=C(C)[C@@H]1CCC[C@]2(C(=O)N3CCN(C)CC3)CC[C@]3(C)[C@@H](CC[C@@H]4[C@@]5(C)CC/C(=N\NC(=O)c6ccncc6)C(C)(C)[C@@H]5CC[C@]43C)[C@@H]12`, the growth in the test with DU-145 prostate is 100%; in the test on K-562 leukemia, 17.6%; in the test with MALME-3M melanoma it was 74.1%; in the test on MDA-MB-231 breast, 66.8%; in the test on RXF 393 renal it was 99.7%; in the test on SF-268 CNS it was 84.2%. Moreover, the growth was 104% in the test with SF-295 CNS; 104% in the test with SF-539 CNS; 103% in the test with UACC-257 melanoma; 74.3% with M14 melanoma; 92.1% in the test on HCT-15 colon; 98.8% in the test with HT29 colon. In addition, the growth is 77.7% with SNB-75 CNS; 83.5% in the test on SNB-19 CNS; 99.8% in the test with U251 CNS; 87% with PC-3 prostate; 92.9% in the test on SK-MEL-5 melanoma; 87.4% with UACC-62 melanoma. Moreover, the growth is 89.3% in the test on LOX IMVI melanoma and 95.5% with SK-MEL-28 melanoma.

Consider `CCN1C(=O)N(CC)C2C1NN=c1s/c(=C3\C(=O)N(CCC(C)C)c4ccccc43)c(=O)n12` (stereo not given), for which the growth in the test on DU-145 prostate is 7.36% (active); with K-562 leukemia it was 11.6%; in the test with MALME-3M melanoma, 51.3%; in the test with MDA-MB-231 breast, 5.92% (active); in the test on RXF 393 renal, 33.2%; with SF-268 CNS, 50.8%. In addition, the growth was 8.08% (active) with SF-295 CNS; -15.2% (active) with SF-539 CNS; 65% with UACC-257 melanoma; 13.5% in the test with M14 melanoma; 14.6% in the test on HCT-15 colon; 4.19% (active) in the test on HT29 colon. The growth in the test on SNB-75 CNS is 21.6%; in the test with SNB-19 CNS it was 23.3%; in the test with U251 CNS it was 8.16% (active); with PC-3 prostate, 28.9%; in the test on SK-MEL-5 melanoma, 8.16% (active); in the test on UACC-62 melanoma it was 18.5%. In addition, the results for the growth in the test with LOX IMVI melanoma and in the test with SK-MEL-28 melanoma were 19.2% and 59.9%, respectively.

Take `NC(=O)c1c(NC(=O)c2cccc(C(F)(F)F)c2)sc2c1CCC(=O)C2`: the growth with DU-145 prostate is 29.2%; with K-562 leukemia, -2.81% (active); with MALME-3M melanoma, -41% (active); in the test with MDA-MB-231 breast, -45.5% (active); in the test with RXF 393 renal it was -5.44% (active); with SF-268 CNS it was 19%. Moreover, the growth with SF-295 CNS was -12.9% (active); in the test on SF-539 CNS, -78.1% (active); with UACC-257 melanoma, -6.24% (active); in the test on M14 melanoma, -54% (active); with HCT-15 colon it was -21.2% (active); in the test on HT29 colon, 3.32% (active). For the same compound, the growth with SNB-75 CNS was -75.9% (active); with SNB-19 CNS, 11.6%; in the test on U251 CNS it was 7.56% (active); in the test with PC-3 prostate, -29.8% (active); in the test on SK-MEL-5 melanoma, -56.3% (active); in the test with UACC-62 melanoma it was -45.4% (active). The growth in the test on LOX IMVI melanoma is 5.08% (active); in the test with SK-MEL-28 melanoma, 20.7%.

On to `C=CC(=O)Nc1ccc(Nc2nccc(-c3ccc(N4CCCC4)c(C#N)c3)n2)cc1`, for which the growth in the test on DU-145 prostate is 36.8%; with K-562 leukemia it was 16.6%; with MALME-3M melanoma, -41.8% (active); in the test on MDA-MB-231 breast it was 60.9%; in the test on RXF 393 renal it was -54.5% (active); in the test with SF-268 CNS, 43.9%. In addition, the growth with SF-295 CNS was -36.9% (active); in the test with SF-539 CNS, 51.1%; in the test on UACC-257 melanoma it was 39.4%; with M14 melanoma it was 3.42% (active); with HCT-15 colon, -36.7% (active); in the test with HT29 colon, 2.55% (active). The growth was 15.4% in the test with SNB-75 CNS; 41.5% in the test with SNB-19 CNS; 5.57% (active) in the test on U251 CNS; 23.6% with PC-3 prostate; 15.4% in the test on SK-MEL-5 melanoma; 52.9% in the test with UACC-62 melanoma. The growth in the test with LOX IMVI melanoma is 69.4%; in the test on SK-MEL-28 melanoma it was -46.1% (active).

For `Cn1cc(-c2csc(-c3cn(CCCN4CCOCC4)c4ccccc34)n2)c2cccnc21`, the growth with DU-145 prostate is 97.9%; in the test on K-562 leukemia, 26.2%; with MALME-3M melanoma, 108%; with MDA-MB-231 breast, 76.5%; in the test on RXF 393 renal, 65.7%; with SF-268 CNS, 91.7%. Also, the growth in the test on SF-295 CNS is 79.5%; with SF-539 CNS, 89.4%; with UACC-257 melanoma, 89.3%; in the test on M14 melanoma, 83.6%; in the test on HCT-15 colon, 55.5%; in the test with HT29 colon it was 32.9%. Besides, the growth in the test on SNB-75 CNS is 82.6%; with SNB-19 CNS, 90.8%; in the test on U251 CNS, 64.3%; in the test with PC-3 prostate, 68%; in the test on SK-MEL-5 melanoma, 64.6%; in the test with UACC-62 melanoma, 92.5%. In addition, the growth in the test with LOX IMVI melanoma is 79%; in the test with SK-MEL-28 melanoma, 88.6%.

Turning to `C=CCN1C(=O)c2cccc3c(N4CCOCC4)ccc(c23)C1=O`, the growth in the test on DU-145 prostate is 10.3%; in the test with K-562 leukemia, 9.78% (active); in the test on MALME-3M melanoma it was -3.28% (active); in the test on MDA-MB-231 breast it was 23.9%; in the test on RXF 393 renal it was -29.9% (active); in the test with SF-268 CNS it was -23.9% (active). In addition, the growth in the test on SF-295 CNS is 2.87% (active); with SF-539 CNS it was 0.495% (active); with UACC-257 melanoma, -3.63% (active); with M14 melanoma, 0.387% (active); in the test with HCT-15 colon it was -9.11% (active); in the test on HT29 colon, 6.76% (active). Moreover, the growth is 12.8% in the test on SNB-75 CNS; 24.9% with SNB-19 CNS; 5.37% (active) in the test with U251 CNS; -21.3% (active) in the test on PC-3 prostate; -62.7% (active) with SK-MEL-5 melanoma; -24.7% (active) in the test on UACC-62 melanoma. Besides, the growth in the test on LOX IMVI melanoma is 1.13% (active); in the test with SK-MEL-28 melanoma, 5.67% (active).
